Screening data (PubChem BioAssay)
Compounds with a hit are over-represented: about 4.1% of the library has one in this group of screens.
CHT allo act – allosteric activators of human choline transporter CHT; Q9GZV3; CHT-expressing cells, membrane potential dye, choline EC20; active compounds read high; LV-AA mutant CHT in HEK293 cells; B-score at 10 µM; 310,000 compounds, 0.49% hits;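 active = initial fluorescence not abnormally high and integrated response B-score, plate-corrected, over 3 SD above library mean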
MEKK2 mut-MEK5 – signal of MEK5 binding to mutant human MEKK2 PB1 domain; bead flow cytometry, Alexa488-MEK5 binding to MEKK2 mutant; percent response, % at 10 µM; 290,000 compounds, 0.35% hits; in the data active = percent response above about 24%, passing the limit was not always enough
Mot1-301 SUMO – blocks SUMOylation pathway, rescuing yeast Mot1-301 growth | 320,000 compounds, 1% hits | AID 2716 | S. cerevisiae Mot1-301 growth rescue, ATP luminescence, 38.5C; percent above DMSO median, 100 means doubled | growth rescue, % at 18.8 µM;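 active = every valid replicate shows activation above 250% relative to neutral control wells; inactive = the rest, any valid replicate at or below 250%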
CHT block – inhibits the human high affinity choline transporter; Q9GZV3; CHT-expressing cells, membrane potential dye, choline response; active compounds read low; B-score at 10 µM; 310,000 compounds, 0.86% hits; AID 488975;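 active = B-score over 3 SD under the library average, and starting fluorescence ratio not unusually high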;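 note: choline stimulus applied at its EC90 after an EC20 pre-addition; B-score computed on integrated fluorescence ratio after choline addition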
MEKK2 WT-MEK5 – raises or lowers MEK5 binding to wildtype human MEKK2 PB1 domain. bead flow cytometry, Alexa488-MEK5 binding to MEKK2 WT; actives lie on both sides. 290,000 compounds, 1.1% hits. Q9Y2U5. binding response (% of control), % at 10 µM; in the data active = binding response below about 67% or above about 130%
MEKK3 PB1 HTS – MEKK3-MEK5 PB1 interaction, increase or decrease; bead-based flow cytometry, Alexa488-MEK5 binding to MEKK3; actives lie on both sides; 0 = blocked by unlabeled MEK5, 100 = vehicle; binding response (% of control), % at 10 µM; Q99759; 290,000 compounds, 1.4% hits;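 active = binding response more than 3 SD above or below the average of its plate-row segment, actives on both sides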;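 note: Alexa488 bead fluorescence after subtracting the streptavidin-only scavenger bead signal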
Target sequence (Q99759 whole entry, looked up): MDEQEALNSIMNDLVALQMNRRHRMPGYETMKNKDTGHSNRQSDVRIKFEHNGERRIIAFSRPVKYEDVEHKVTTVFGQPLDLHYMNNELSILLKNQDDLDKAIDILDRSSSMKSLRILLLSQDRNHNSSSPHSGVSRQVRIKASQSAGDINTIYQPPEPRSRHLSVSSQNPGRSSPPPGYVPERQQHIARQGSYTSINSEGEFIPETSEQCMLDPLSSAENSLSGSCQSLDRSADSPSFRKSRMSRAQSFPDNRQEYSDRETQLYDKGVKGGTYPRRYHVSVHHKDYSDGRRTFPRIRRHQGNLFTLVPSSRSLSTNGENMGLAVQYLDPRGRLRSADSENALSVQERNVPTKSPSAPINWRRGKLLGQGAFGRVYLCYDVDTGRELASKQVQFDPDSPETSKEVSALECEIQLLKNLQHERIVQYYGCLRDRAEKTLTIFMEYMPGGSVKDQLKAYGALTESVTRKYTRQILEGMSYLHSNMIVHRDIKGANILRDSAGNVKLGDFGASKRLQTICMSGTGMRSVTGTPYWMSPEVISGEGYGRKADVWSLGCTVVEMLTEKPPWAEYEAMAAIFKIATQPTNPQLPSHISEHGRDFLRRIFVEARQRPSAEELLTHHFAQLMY
CHT act confirm – human CHT activation, confirmatory screen; shares compounds with CHT allo act; activation, % at 10 µM; CHT-expressing cells, membrane potential dye fluorescence (FDSS); % of choline EC20–EC90 response window; HEK293 expressing CHT LV-AA mutant; choline added at its EC20; AID 504833; 2,500 compounds, 91% hits;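 active = primary screen active, with duplicate mean activation above negative control mean plus 3 SD, cut at about 11% in these data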
HEK293 MP dye – counter-screen for CHT activators: effect in parental HEK293 cells; shares compounds with CHT allo act; membrane potential dye fluorescence (FDSS); measured after EC20 choline addition; ratio readout change at 10 µM, hits read low; 2,500 compounds, 62% hits;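 active = duplicate-averaged ratio beyond 3 SD from buffer wells, up or down, though filed actives are nearly all decreases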
Hits are given with their value; - = inactive; . = no result shown.

SMILES | CHT allo act | MEKK2 mut-MEK5 | Mot1-301 SUMO | CHT block | MEKK2 WT-MEK5 | MEKK3 PB1 HTS | CHT act confirm | HEK293 MP dye
COc1ccc(C(=O)C[n+]2ccc3ccccc3c2C)cc1 | - | - | - | - | - | - | 48 | -32
O=C(C[n+]1cc(-c2ccc(F)cc2)n2c1CCC2)Nc1nc(-c2ccc(F)cc2)cs1 | - | - | - | - | - | - | . | .
COC(=O)C1CN(C(=O)C(C)Oc2ccc(C(C)C)cc2)c2ccccc2O1 (configuration not stated) | - | - | - | - | - | - | 18 | -
CCn1c(SCC(=O)O)nnc1-c1cccnc1 | - | - | - | - | - | - | . | .
CSc1nnc(C)c(=O)n1COC(=O)/C=C/c1ccc2c(c1)OCO2 | - | - | - | - | - | - | . | .
COc1cccc(C(c2nnnn2Cc2ccco2)N2CCN(c3cccc(C)c3C)CC2)c1OC (configuration not stated) | 7.1 | - | - | - | - | - | 20 | -
COc1ccc(F)cc1C(=O)C1CCCN(Cc2cccn2-c2ccccn2)C1 (configuration not stated) | 16 | - | - | - | - | - | 58 | -
Cc1ccc(-c2nn(-c3ccccc3)cc2/C=N/NS(=O)(=O)c2ccccc2)cc1 | - | - | - | - | - | - | . | .
CCSc1nnc(NC(=O)c2nc3nc(C)cc(C)n3n2)s1 | 6.3 | - | - | - | - | - | 48 | -41
COc1cccc(C(=O)Cn2c(=O)n(CCC(=O)NCC3CCCO3)c(=O)c3cc(OC)c(OC)cc32)c1 (configuration not stated) | - | - | - | - | - | - | . | .
CSCCC(NC(=O)c1ccccc1)C(=O)OCC(=O)NCc1ccco1 (configuration not stated) | . | . | - | . | . | . | . | .
CC(C)(C)OC(=O)C[C@H]1C/C=C\C[C@H](CC(=O)N[C@H](CO)Cc2ccccc2)C(=O)N[C@H](Cc2ccccc2)COC1=O | . | . | - | . | . | . | . | .
O=C(Nc1ccc(F)cc1)Nc1nnc(Cc2ccccc2F)s1 | - | - | - | - | - | - | . | .
CCN(Cc1ccccc1)C(=O)c1nn(-c2ccc(OC)cc2)c(=O)c2c1c1ccccc1n2C | - | - | - | - | - | - | 46.4 | -
CN=C1c2c(-c3ccccc3)c3cc(OC)ccc3n2CCN1C | 8 | - | - | - | - | - | 43 | -53
COc1cc(NS(C)(=O)=O)ccc1Nc1c2ccccc2nc2ccccc12 | 8.3 | . | - | - | . | . | 13 | -54
O=C(Nc1ccc(Cl)cc1)Nc1ccc(Br)cn1 | - | - | - | - | - | - | . | .
O=[N+]([O-])c1cccc(-c2nc(-c3ccncc3)no2)c1 | 7.1 | . | - | - | . | . | 44 | -43
C=CCN(c1ccccc1)S(=O)(=O)c1cccc(C(=O)Nc2ncccc2O)c1 | - | . | - | - | . | . | . | .
CCCC1=[N+](CC(=O)c2ccccc2)CCn2c(C)ccc21 | 8.1 | - | - | - | - | - | 40 | -
CN(C)CCNS(=O)(=O)c1ccc2c3c(cccc13)C(=O)N2 | 6.5 | - | - | - | - | - | 74 | -86
CC(=O)N1c2ccccc2[C@@H](C)[C@@H]1C | . | . | - | . | . | . | . | .
CN(C)c1nc(N)c(C(=O)N=C(N)N)nc1Cl | 8.73 | - | - | - | - | - | 55.9 | -39
N#C/C(=C\c1c(N2CCCCC2)nc2ccccn2c1=O)C(=O)NC1CCS(=O)(=O)C1 (configuration not stated) | 13 | - | - | - | - | - | - | -62
CCCC(=O)N1c2ccccc2C(=C2SC(C(=O)OC)=C(C(=O)OC)S2)C(=S)C1(C)C | - | - | - | - | - | - | 19.6 | -
SMILES | CHT allo act | MEKK2 mut-MEK5 | Mot1-301 SUMO | CHT block | MEKK2 WT-MEK5 | MEKK3 PB1 HTS | CHT act confirm | HEK293 MP dye
COc1ccc(-n2nc(C(=O)NCC(=O)NCCCN3CC(C)CC(C)C3)c3ccccc3c2=O)cc1Cl (configuration not stated) | 7.7 | - | - | - | - | - | 43 | -47
Cc1cc(C)nc(NS(=O)(=O)c2ccc(NC(=O)C3(c4ccc([N+](=O)[O-])cc4)CCCC3)cc2)n1 | - | - | . | - | - | - | . | .
CC(C)CC1=NN(C(=O)c2ccncc2)C(O)(C(F)(F)F)C1 (configuration not stated) | - | - | - | - | - | - | . | .
COc1cccc(C(c2nnnn2CCc2ccccc2)N2CCN(c3ccccc3)CC2)c1OC (configuration not stated) | 6.8 | - | - | - | - | - | 21 | -
O=C(NCCCN1CCOCC1)c1nn(-c2ccccc2)c(=O)c2ccccc12 | - | . | - | - | . | . | . | .
CC(Nc1ccc2ccccc2c1)C(=O)N/N=C/c1ccncc1 (configuration not stated) | . | . | - | . | . | . | . | .
CCOC(=O)c1ccc(NC(=O)CNC(=O)C23CC4CC(CC(C4)C2)C3)cc1 | - | - | - | - | - | - | . | .
COc1ccc(NS(=O)(=O)c2cccc(C(=O)NNC(=O)CNC(=O)c3cccc(C)c3)c2)cc1 | - | - | - | - | - | - | . | .
O=C(NCc1ccco1)C1CCN(C(=O)c2cc3sccc3n2Cc2ccc(F)cc2)CC1 | - | - | - | - | - | - | . | .
COc1ccc(Nc2nc(-c3ccccc3)nc3ccccc23)cc1 | - | - | - | - | - | - | . | .
Cc1cc(N2CCN(S(=O)(=O)c3ccccc3)CC2)c2ccccc2n1 | 10.1 | - | - | - | - | - | 53.3 | -72.7
Cc1c2ccccc2cc(Cc2ccccc2)[n+]1C | 6.7 | - | - | - | - | - | 68 | -76
COc1cccc(C(=O)NCC(c2cccs2)N2CCc3ccccc32)c1 (configuration not stated) | 6.36 | . | - | - | . | . | 25.0 | -
Oc1ccc(-c2cn3ccccc3n2)cc1O | - | - | - | - | - | - | 37 | -42
Cc1ccc(NC(=S)NCc2ccco2)c(C)c1 | - | - | - | - | - | - | . | .
CC1CCCCC12NC(=O)N(CC(=O)OCC(=O)NC(=O)c1ccccc1)C2=O (configuration not stated) | . | . | - | . | . | . | . | .
Cc1cc(C)n2nc(C(=O)Nc3nccs3)nc2n1 | - | - | - | - | - | - | 54 | -27
Cc1cccc2cc(-c3ccccc3)c(-c3ccccc3)c[n+]12 | - | - | - | - | - | - | 56 | -53
Fc1ccc(COc2ccc3ccccc3c2CNc2nn[nH]n2)cc1 | - | - | . | - | - | - | . | .
